# “And” between values parts separate entries of the source, which are not always exact repeats. Equal entries are not always repeated. Compounds without any hit were thinned out: in the full panel of roughly 79,000, 15% have a hit. Where a structure was tested more than once in an assay, its records may differ in their call. The source made the active and inactive calls. Cut-off read from the data, not from the text of the source: active = growth inhibition above about 70%; inactive = the rest.
# Experiments:
# [1] = NCI Yeast Anticancer Drug Screen. Data for the rad52 strain (AID 147);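 note: 0% = growth of vehicle-treated control cultures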; details: S. cerevisiae rad52 mutant growth inhibition, stronger effect = higher value
# Method in brief: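 Here a repair-compromised yeast strain receives each compound; its growth is then quantified and normalised to vehicle-only controls.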
# [2] = NCI Yeast Anticancer Drug Screen. Data for the wt1 strain (AID 149);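 note: 0% = growth of vehicle-treated wt1 cultures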; details: S. cerevisiae wt1 strain (SPY 50644) growth inhibition, stronger effect = higher value
# Method in brief: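 Each compound is tested on wt1 yeast and the loss of growth versus vehicle gives the inhibition value.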
# [3] = NCI Yeast Anticancer Drug Screen. Data for the rad50EPP+ strain (AID 151);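 note: 0% = growth of vehicle-treated control cultures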; details: S. cerevisiae rad50 mutant strain, stronger effect = higher value
# Method in brief: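 Read-out is yeast growth inhibition relative to vehicle; cells used were the rad50EPP+ strain.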
# [4] = NCI Yeast Anticancer Drug Screen. Data for the mgt1 strain (AID 153); details: S. cerevisiae mgt1 mutant growth inhibition, stronger effect = higher value
# Method in brief: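 Measured: inhibition of mgt1 yeast growth by compound, normalized to vehicle-treated cultures.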
# [5] = NCI Yeast Anticancer Drug Screen. Data for the rad50 strain (AID 155);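 note: 0% = growth of vehicle-only cultures of the same strain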; details: S. cerevisiae rad50 strain growth inhibition, stronger effect = higher value
# Method in brief: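 Vehicle-treated cultures provide the reference for the growth inhibition reported for compound-exposed, repair-deficient yeast.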
# [6] = NCI Yeast Anticancer Drug Screen. Data for the mec2-1 strain (AID 157); details: S. cerevisiae mec2-1 strain, stronger effect = higher value
# Method in brief: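 Using mec2-1 yeast: add compound, measure growth, express inhibition versus vehicle-treated cultures.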
# [7] = NCI Yeast Anticancer Drug Screen. Data for the rad14 strain (AID 159);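 note: 0% = growth of vehicle-treated control cultures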; details: S. cerevisiae rad14 strain growth inhibition, stronger effect = higher value
# Method in brief: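 Inhibition of growth is reported for a repair-deficient yeast mutant following compound treatment, calculated relative to cultures that received vehicle.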
# [8] = NCI Yeast Anticancer Drug Screen. Data for the sgs1 mgt1 strain (AID 161);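 note: 0% = growth of cultures given vehicle only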; details: S. cerevisiae sgs1 mgt1 strain, stronger effect = higher value
# Method in brief: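 Yeast cells carrying a defined DNA-repair defect were exposed to test compounds. Growth inhibition was measured relative to vehicle-treated controls.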
# [9] = NCI Yeast Anticancer Drug Screen. Data for the CLN2oe strain (AID 163);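 note: 0% = growth of vehicle-only control cultures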; details: S. cerevisiae CLN2oe strain, stronger effect = higher value
# Method in brief: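 Whole-cell yeast growth assay. A strain engineered for altered cell-cycle control received compound, and inhibition relative to vehicle-treated cultures was recorded.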
# [10] = NCI Yeast Anticancer Drug Screen. Data for the cln2 rad14 strain (AID 165);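 note: 0% = growth equal to vehicle treated cultures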; details: S. cerevisiae cln2 rad14 strain, stronger effect = higher value
# Method in brief: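 Yeast strain cln2 rad14, bearing defects in cell cycle control and DNA repair, serves as the test system; values reflect growth inhibition compared with vehicle.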
# [11] = NCI Yeast Anticancer Drug Screen. Data for the bub3 strain (AID 167); details: S. cerevisiae bub3 mutant strain, stronger effect = higher value
# Method in brief: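 Mutant yeast screening strain plus compound; vehicle-treated cultures serve as the 0% inhibition reference.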
# [12] = NCI Yeast Anticancer Drug Screen. Data for the wt2 strain (AID 169); details: S. cerevisiae wt2 strain growth inhibition, stronger effect = higher value
# Method in brief: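 Treated yeast vs. vehicle-treated yeast: growth inhibition determined.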
# [13] = NCI Yeast Anticancer Drug Screen. Data for the mlh1 strain (AID 171);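 note: 0% = growth of vehicle-treated control cultures of the same strain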; details: S. cerevisiae mlh1 strain growth inhibition, stronger effect = higher value
# Method in brief: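 A yeast strain with a defined genetic lesion serves as the test organism. Cultures receive compound or vehicle, and growth is measured.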
# [14] = NCI Yeast Anticancer Drug Screen. Data for the sgs1 strain (AID 173);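 note: 0% = growth of vehicle-only control cultures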; details: S. cerevisiae sgs1 mutant, stronger effect = higher value
# Method in brief: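 A genetically defined yeast mutant is incubated with the test compound, and its growth is compared to that of the same strain given vehicle.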
# [15] = at 5.0 µM (retest, dose inferred, filed as 0.5)
# [16] = at 50.0 µM (retest, dose inferred, filed as 5.0)
smiles,measurement,setting,value
Cc1c2ccnc(C(=O)NCCN(C)C)c2cc2c3cc(O)ccc3n(C)c12,growth inhibition,[1]; at 1.2 µM,2% (inactive)
same,growth inhibition,[1]; at 3.7 µM,23% (inactive)
same,growth inhibition,[1]; at 11.0 µM,69% (inactive)
same,growth inhibition,[1]; at 33.0 µM,88% (active)
same,growth inhibition,[1]; at 100.0 µM,92% (active)
same,growth inhibition,[2]; at 1.2 µM,2% (inactive)
same,growth inhibition,[2]; at 3.7 µM,5% (inactive)
same,growth inhibition,[2]; at 11.0 µM,10% (inactive)
same,growth inhibition,[2]; at 33.0 µM,20% (inactive)
same,growth inhibition,[2]; at 100.0 µM,29% (inactive)
same,growth inhibition,[3]; at 1.2 µM,-2% (inactive)
same,growth inhibition,[3]; at 3.7 µM,4% (inactive)
same,growth inhibition,[3]; at 11.0 µM,22% (inactive)
same,growth inhibition,[3]; at 33.0 µM,44% (inactive)
same,growth inhibition,[3]; at 100.0 µM,56% (inactive)
same,growth inhibition,[4]; at 1.2 µM,0% (inactive)
same,growth inhibition,[4]; at 3.7 µM,2% (inactive)
same,growth inhibition,[4]; at 11.0 µM,8% (inactive)
same,growth inhibition,[4]; at 33.0 µM,10% (inactive)
same,growth inhibition,[4]; at 100.0 µM,30% (inactive)
same,growth inhibition,[5]; at 1.2 µM,1% (inactive)
same,growth inhibition,[5]; at 3.7 µM,20% (inactive)
same,growth inhibition,[5]; [15],11% (inactive)
same,growth inhibition,[5]; at 11.0 µM,67% (inactive)
same,growth inhibition,[5]; at 33.0 µM,88% (active)
same,growth inhibition,[5]; [16],59% (inactive)
same,growth inhibition,[5]; at 50.0 µM,92.1% (active)
same,growth inhibition,[5]; at 100.0 µM,92% (active)
same,growth inhibition,[6]; at 1.2 µM,1% (inactive)
same,growth inhibition,[6]; at 3.7 µM,6% (inactive)
same,growth inhibition,[6]; [15],-7% (inactive)
same,growth inhibition,[6]; at 11.0 µM,14% (inactive)
same,growth inhibition,[6]; at 33.0 µM,26% (inactive)
same,growth inhibition,[6]; [16],7% (inactive)
same,growth inhibition,[6]; at 50.0 µM,23.8% (inactive)
same,growth inhibition,[6]; at 100.0 µM,39% (inactive)
same,growth inhibition,[7]; at 1.2 µM,1% (inactive)
same,growth inhibition,[7]; at 3.7 µM,3% (inactive)
same,growth inhibition,[7]; at 11.0 µM,9% (inactive)
same,growth inhibition,[7]; at 33.0 µM,21% (inactive)
same,growth inhibition,[7]; at 100.0 µM,37% (inactive)
same,growth inhibition,[8]; [15],-4% (inactive)
same,growth inhibition,[8]; [16],8% (inactive)
same,growth inhibition,[8]; at 50.0 µM,13.3% (inactive)
same,growth inhibition,[9]; at 1.2 µM,0% (inactive)
same,growth inhibition,[9]; at 3.7 µM,1% (inactive)
same,growth inhibition,[9]; at 11.0 µM,0% (inactive)
same,growth inhibition,[9]; at 33.0 µM,9% (inactive)
same,growth inhibition,[9]; at 100.0 µM,19% (inactive)
same,growth inhibition,[10]; [15],4% (inactive)
same,growth inhibition,[10]; [16],33% (inactive)
same,growth inhibition,[10]; at 50.0 µM,44.5% (inactive)
same,growth inhibition,[11]; at 1.2 µM,1% (inactive)
same,growth inhibition,[11]; at 3.7 µM,1% (inactive)
same,growth inhibition,[11]; [15],40% (inactive)
same,growth inhibition,[11]; at 11.0 µM,4% (inactive)
same,growth inhibition,[11]; at 33.0 µM,14% (inactive)
same,growth inhibition,[11]; [16],42% (inactive)
same,growth inhibition,[11]; at 50.0 µM,8.05% (inactive)
same,growth inhibition,[11]; at 100.0 µM,23% (inactive)
same,growth inhibition,[12]; at 1.2 µM,1% (inactive)
same,growth inhibition,[12]; at 3.7 µM,2% (inactive)
same,growth inhibition,[12]; at 11.0 µM,7% (inactive)
same,growth inhibition,[12]; at 33.0 µM,20% (inactive)
same,growth inhibition,[12]; at 100.0 µM,30% (inactive)
same,growth inhibition,[13]; at 1.2 µM,4% (inactive)
same,growth inhibition,[13]; at 3.7 µM,4% (inactive)
same,growth inhibition,[13]; at 11.0 µM,10% (inactive)
same,growth inhibition,[13]; at 33.0 µM,21% (inactive)
same,growth inhibition,[13]; at 100.0 µM,32% (inactive)
same,growth inhibition,[14]; at 1.2 µM,-2% (inactive)
same,growth inhibition,[14]; at 3.7 µM,2% (inactive)
same,growth inhibition,[14]; at 11.0 µM,4% (inactive)
same,growth inhibition,[14]; at 33.0 µM,17% (inactive)
same,growth inhibition,[14]; at 100.0 µM,32% (inactive)
Cc1ccc(Sc2ccccc2N)cc1,growth inhibition,[1]; at 1.2 µM,9% (inactive)
same,growth inhibition,[1]; at 3.7 µM,-3% (inactive)
same,growth inhibition,[1]; at 11.0 µM,-13% (inactive)
same,growth inhibition,[1]; at 33.0 µM,45% (inactive)
same,growth inhibition,[1]; at 100.0 µM,98% (active)
same,growth inhibition,[2]; at 1.2 µM,16% (inactive)
same,growth inhibition,[2]; at 3.7 µM,6% (inactive)
same,growth inhibition,[2]; at 11.0 µM,-7% (inactive)
same,growth inhibition,[2]; at 33.0 µM,42% (inactive)
same,growth inhibition,[2]; at 100.0 µM,99% (active)
same,growth inhibition,[3]; at 1.2 µM,8% (inactive)
same,growth inhibition,[3]; at 3.7 µM,-1% (inactive)
same,growth inhibition,[3]; at 11.0 µM,16% (inactive)
same,growth inhibition,[3]; at 33.0 µM,64% (inactive)
same,growth inhibition,[3]; at 100.0 µM,93% (active)
same,growth inhibition,[4]; at 1.2 µM,0% (inactive)
same,growth inhibition,[4]; at 3.7 µM,-17% (inactive)
same,growth inhibition,[4]; at 11.0 µM,-21% (inactive)
same,growth inhibition,[4]; at 33.0 µM,38% (inactive)
same,growth inhibition,[4]; at 100.0 µM,98% (active)
same,growth inhibition,[5]; at 1.2 µM,0% (inactive)
same,growth inhibition,[5]; at 3.7 µM,-3% (inactive)
same,growth inhibition,[5]; [15],31% (inactive) and 32% (inactive)
same,growth inhibition,[5]; at 11.0 µM,-12% (inactive)
same,growth inhibition,[5]; at 33.0 µM,17% (inactive)
same,growth inhibition,[5]; [16],95% (active) and 62% (inactive)
same,growth inhibition,[5]; at 50.0 µM,90.5% (active)
same,growth inhibition,[5]; at 100.0 µM,98% (active)
same,growth inhibition,[6]; at 1.2 µM,-30% (inactive)
same,growth inhibition,[6]; at 3.7 µM,-18% (inactive)
same,growth inhibition,[6]; [15],50% (inactive) and 23% (inactive)
same,growth inhibition,[6]; at 11.0 µM,-32% (inactive)
same,growth inhibition,[6]; at 33.0 µM,25% (inactive)
same,growth inhibition,[6]; [16],95% (active) and 64% (inactive)
same,growth inhibition,[6]; at 50.0 µM,92.3% (active)
same,growth inhibition,[6]; at 100.0 µM,98% (active)
same,growth inhibition,[7]; at 1.2 µM,-4% (inactive)
same,growth inhibition,[7]; at 3.7 µM,-18% (inactive)
same,growth inhibition,[7]; at 11.0 µM,-10% (inactive)
same,growth inhibition,[7]; at 33.0 µM,32% (inactive)
same,growth inhibition,[7]; at 100.0 µM,99% (active)
same,growth inhibition,[8]; [15],-5% (inactive) and 43% (inactive)
same,growth inhibition,[8]; [16],91% (active) and 73% (active)
same,growth inhibition,[8]; at 50.0 µM,93.2% (active)
same,growth inhibition,[9]; at 1.2 µM,22% (inactive)
same,growth inhibition,[9]; at 3.7 µM,12% (inactive)
same,growth inhibition,[9]; at 11.0 µM,-3% (inactive)
same,growth inhibition,[9]; at 33.0 µM,46% (inactive)
same,growth inhibition,[9]; at 100.0 µM,98% (active)
same,growth inhibition,[10]; [15],42% (inactive) and 29% (inactive)
same,growth inhibition,[10]; [16],94% (active) and 67% (inactive)
same,growth inhibition,[10]; at 50.0 µM,91.7% (active)
same,growth inhibition,[11]; at 1.2 µM,-6% (inactive)
same,growth inhibition,[11]; at 3.7 µM,-2% (inactive)
same,growth inhibition,[11]; [15],34% (inactive) and 40% (inactive)
same,growth inhibition,[11]; at 11.0 µM,-10% (inactive)
same,growth inhibition,[11]; at 33.0 µM,24% (inactive)
same,growth inhibition,[11]; [16],94% (active) and 81% (active)
same,growth inhibition,[11]; at 50.0 µM,92% (active)
same,growth inhibition,[11]; at 100.0 µM,98% (active)
